The full list was thinned out, with hits kept by preference.
Vaccinia pol inh: blocks vaccinia virus processive DNA synthesis; in vitro processive DNA synthesis, absorbance read-out; active compounds read low; normalized absorbance, % (no concentration beside the values); actives 0.94% (n = 46,000); in the data active = normalized absorbance mostly below about 85%, no sharp cut-off; inactive = mostly above about 86%
Numbers without * were called inactive.

SMILES	Vaccinia pol inh
COc1ccc(Cc2nccc3cc(OC)c(OC)cc23)cc1OC	97.0
COc1ccc2c(c1)c(-c1csc(N)n1)c(C)n2C	102.8
CC(NC(=O)CSc1nc2c(c(=O)n1C)C1=C(CCCC1)C2)c1ccccc1 (stereo not drawn)	100.1
CN1C2CCC1CC(NS(=O)(=O)c1ccc(Cl)cc1)C2 (stereo not drawn)	116.2
COc1cc(/C=C2\SC(=S)N(C(C(=O)O)C(C)C)C2=O)cc(OC)c1O (stereo not drawn)	99.6
CCC(Sc1nc(C)cc(C)n1)C(=O)Nc1sc2c(c1C#N)CCCC2 (stereo not drawn)	100.4
Cc1ccc(N2C(=O)C(c3ccccc3)C(N3CCSCC3)C2=O)cc1 (stereo not drawn)	95.9
CC(C)Cc1ccc(S(=O)(=O)n2cccn2)cc1	88.9
CC1CC(C)CN(CCCNC(=O)c2cc3c(=O)[nH]c4ccccc4c3s2)C1 (stereo not drawn)	57.8*
CC(c1ccccc1)N1C(=O)NC(=O)/C(=C/c2coc3ccccc3c2=O)C1=O (stereo not drawn)	91.4
CN1CCc2c(-c3cccs3)nc(OCc3ccccc3Br)c(C#N)c2C1	45.9*
O=C(O)c1c2ccccc2cc2ccccc12	99.6
COc1ccc2c(C)cc(Cl)nc2c1	90.6
Cc1ccc(CCNC(=O)c2cc3c(=O)oc4ccc(C)cc4c3s2)cc1	102.9
CCCC(=O)Nc1cccc(NC(=O)c2cccnc2)c1	91.3
O=C(O)Cc1c(Sc2ccccc2)c2ccccc2n1Cc1ccccc1	99.0
NC(=O)c1ccccc1NC(=O)C1COc2ccccc2O1 (stereo not drawn)	100.2
CC1(O)CCOCC1NC(Cc1cc2ccccc2[nH]1)C(=O)O (stereo not drawn)	100.9
CCN(CC)c1ncnc2c1[nH]c1ccc(C)cc12	99.9
O=C(Cc1ccc(Cl)cc1)c1ccc(Cl)cc1	78.8*
O=C(CN1C(=O)/C(=C\c2cccs2)SC1=S)Nc1ccccc1	98.0
Cc1cc(OC(=O)c2ccco2)nc(SCc2c(Cl)cccc2Cl)n1	49.9*
O=C(O)CCS(=O)(=O)c1ccc2ccccc2c1	98.7
CC1Cc2ccccc2N1C(=O)COC(=O)c1n[nH]c2ccccc12 (stereo not drawn)	102.3
COc1ccc(N=Cc2cn(-c3ccc(OC)cc3)cc2C=Nc2ccc(OC)cc2)cc1	68.4
SMILES	Vaccinia pol inh
CCC(CC)NC(=O)Cc1ccc(Cl)cc1	101.7
CN(C(=O)c1ccc2c(=O)n3c(nc2c1)CCCCC3)C1CCCCC1	66.8*
Cc1cccc(N(C)C(=O)c2ccc3c(=O)n4c(nc3c2)CCCCC4)c1	102.9
O=c1/c(=C\c2ccncc2)sc2nc3ccccc3n12	99.6
N=C(N)SCc1ccccc1	95.9
CC(=O)N1c2c(ccc3ccccc23)C(C)=CC1(C)C	100.0
CC1CN(C(=O)NC23CC4CC(CC(C4)C2)C3)c2cc(Cl)ccc2O1 (stereo not drawn)	102.3
Cc1ccnc(SCC(=O)Nc2cccc(C(F)(F)F)c2)n1	93.9
O=C(O)c1ccc(/C=N/N2C(=O)c3cccc4cccc(c34)C2=O)cc1	101.7
CC(C)CCNC(=O)C1CCCN(S(C)(=O)=O)C1 (stereo not drawn)	113.7
O=C1Nc2ccc(S(=O)(=O)N(CCO)CCO)c3cccc1c23	99.5
S=c1[nH]nc(-c2ccncc2)n1C1CCCC1	100.8
Cc1ccc(NC(=O)CC(NC(C)C)C(=O)O)cc1 (stereo not drawn)	99.2
O=C(CC(NCCc1ccccc1)C(=O)O)Nc1ccc(Cl)cc1 (stereo not drawn)	102.5
O=C(NC1CCCCC1)c1cc2c(=O)[nH]c3ccccc3c2s1	99.8
COC(=O)c1ccc(NC(=S)N(C(C)C)C(C)C)cc1	94.9
Nc1sc(-c2ccccc2)c(Cc2ccccc2)c1C(=O)O	90.2*
O=C(O)c1ccccc1-c1nc2ccccc2s1	98.8
Cc1ccc(C(=O)NCc2ccc3[nH]c4c(c3c2)CCCC4)cc1C	103.3
CN(CC(O)Cn1c2ccccc2c2ccccc21)S(C)(=O)=O (stereo not drawn)	109.4
CN1/C(=C/c2cccc[n+]2C)C=Cc2ccccc21	96.7
O=C(NCCCN1CCCC1)c1cc2c(Cl)nc3ccccc3c2s1	32.7*
CCOc1cccc(=NC2CCCCC2)c2c(C)n(C)c(C)c12	89.3*
Nc1cccc(C(=O)OC2CSC2)c1	97.4
Cc1c(Sc2ccc(Cl)cc2)cnn1C(=O)Nc1cccc(C(F)(F)F)c1	71.4*
SMILES	Vaccinia pol inh
O=C1c2ccccc2-c2onc3c(Br)cc(N4CCCCC4)c1c23	73.3*
CC(C)(C)NC(=O)N1CCN(c2cc(C(F)(F)F)ccn2)CC1	77.7*
O=C(CCCCl)Nc1ccc(C(O)(C(F)(F)F)C(F)(F)F)cc1	95.4
CN=C1c2c(C)c3cc(OC)ccc3n2CCN1C	49.5*
Cc1nc2ccccc2c2oc(C(=O)N3CCC(C)CC3)cc12	96.7
CCN(CC)c1cc(-c2cccs2)nc(SCC(=O)c2cccs2)c1C#N	100.0
COC(=O)CNC(=O)c1cc2c(=O)[nH]c3ccccc3c2s1	97.1
N#CC1=C(SCC(=O)Nc2ccccc2)NC(=O)CC1c1cccs1 (stereo not drawn)	101.3
CC(C)C(NC(=O)c1ccc(F)cc1)C(=O)OCc1ccccc1 (stereo not drawn)	91.8
COc1ccc2c(c1)C(=NN)c1cc(OC)ccc1-2	67.6*
COc1cc(/C=C2/N=C(C)OC2=O)cc(OC)c1OC	99.0

From PubChem
